From PubChem BioAssay
DT40 TDP1 no CPT: qHTS for Inhibitors of human tyrosyl-DNA phosphodiesterase 1 (TDP1): qHTS in cells in absence of CPT. DT40 Tdp1-/- hTDP1 cells, no CPT, ATP luminescence, 48 h. AID 686978, 2013. 420,000 tested, 15% active. Potency, µM (series often up to 46.2 µM), for inactives: at the highest dose activity change, negative = growth inhibition, usual class: inhibitors; further: nearly all actives have a fitted effect of over 55% in size
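Growth of hTDP1-complemented DT40 Tdp1-knockout cells is measured by ATP luminescence after at least 48 hr compound exposure at 37 °C, with DMSO substituting for the 20 nM CPT used in the parallel screen.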
HT1080-NT tox: qHTS for induction of synthetic lethality in tumor cells producing 2HG: qHTS for the HT-1080-NT fibrosarcoma cell line. HT-1080-NT fibrosarcoma viability, CellTiter-Glo ATP luminescence, 48 h. Potency, µM (highest dose often 46.1 µM), for inactives: at the top dose activity, negative = less viability, hits mostly cytotoxic. 360,000 tested, 1.6% active. AID 686970, 2013;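 further: NT is the 2HG producing partner of a matched IDH1 knockdown line; 0% = DMSO-treated cells and -100% = media-only wells without cells; nearly all actives have a fitted effect of over 55% in size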
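HT-1080-NT; 750 cells/well; 5% FBS RPMI; 48 h compound, 37 degrees C; CellTiter-Glo luminescence; curve fitting and curve-class assignment.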
KB-V1 cytotox: qHTS assay for MDR1-selective chemotherapeutics: Primary screen using the drug-selected MDR subline cells KB-V1. KB-V1 MDR cells viability, CellTiter-Glo, 72 h. Potency, µM (top dose mostly 46.1 µM), actives largely listed as cytotoxic. 400,000 tested, 3.4% active; further: nearly all actives have a fitted effect of over 60% in size
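Following 72 h at 37 degrees C with compound, KB-V1 cell viability was read by CellTiter-Glo luminescence, medium being phenol-red-free DMEM plus 10% FBS; concentration-response parameters came from normalized, curve-fitted qHTS data.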
HT1080 IDH1KD tx: qHTS for induction of synthetic lethality in tumor cells producing 2HG: qHTS for the HT-1080-IDH1KD cell line. HT-1080 IDH1 knockdown viability, ATP luminescence, 48 h. 360,000 tested, 2% active. Potency, µM (doses to about 46.1 µM), inactives show at the top dose activity, negative = toxicity, usual class: cytotoxic;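 further: 0% = DMSO wells and -100% = cell-free medium wells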
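Knockdown cells (IDH1KD HT-1080) received compounds 2 h after plating at 750 cells/well and were kept 48 h at 37 °C in 5% FBS RPMI. A CellTiter-Glo luminescence read gave % activity for curve fitting.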
DT40 TDP1 CPT: qHTS for Inhibitors of human tyrosyl-DNA phosphodiesterase 1 (TDP1): qHTS in cells in presence of CPT; chicken DT40 Tdp1-/-;hTDP1 cells + 20 nM CPT, ATP luminescence, 48 h; Potency, µM (series often up to 46.2 µM), for inactives: at the highest dose activity change, negative = growth inhibition, usual class: inhibitors; 420,000 tested, 12% active; AID 686979, 2013; further: nearly all actives have a fitted effect of over 55% in size
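Chicken DT40 Tdp1-/- cells stably complemented with human TDP1 were seeded at 400 cells/well in medium containing 20 nM camptothecin, exposed to pin-transferred compounds, and grown at 37 °C for at least 48 hr. Viability was read as ATP luminescence.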
KB-3-1 cytotox: qHTS assay for MDR1-selective chemotherapeutics: Primary screen using the parental adenocarcinoma cell KB-3-1. KB-3-1 viability, CellTiter-Glo ATP luminescence, 72 h. Potency, µM (series often up to 46.1 µM), most hits filed as cytotoxic. 400,000 tested, 1.4% active; further: nearly all actives have a fitted effect of over 60% in size
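Multi-concentration cytotoxicity screen in KB-3-1 cells grown in DMEM lacking phenol red with 10% FBS. After 72 h at 37 °C with compound, ATP-dependent luminescence was recorded.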
* = called active by the depositor; i = inactive; ? = inconclusive; nt = not tested or not shown; [ ] = remark or other dose. Most compounds without a hit are left out; they make up all but 19% or so of the library. The call rests on the fitted dose curve; in most records, active means well fitted curve in the direction sought with a large enough effect; inconclusive means small, poorly fitted or top-dose-only effect, or another doubt; inactive means no such curve, though single readings can be large; an effect the other way counts as inactive or inconclusive. Unless noted, on the % scale 0 is the no-effect control and ±100 the full control effect; potency means the concentration at half of the fitted maximal effect.

SMILES	DT40 TDP1 no CPT	HT1080-NT tox	KB-V1 cytotox	HT1080 IDH1KD tx	DT40 TDP1 CPT	KB-3-1 cytotox
Cc1ccc(Cn2c(C(C)Nc3nc(-c4ccc(C)cc4)cs3)nc3cc(Cl)c(Cl)cc32)cc1 (centres undefined)	-15%	0%	i	-2%	?	i
CN(C)CCCN1c2ccccc2CCc2ccc(Cl)cc21	10µM*	?	?	21µM*	15µM*	i
CC(=O)N1CCc2c(sc3c2c(=O)n(-c2ccccc2)c(=O)n3Cc2cccc(C(F)(F)F)c2)C1	18µM*	nt	i	nt	16µM*	?
COc1ccc(-c2csc(C(C)(O)c3ccc(OC)cc3)n2)cc1 (centres undefined)	?	-23%	i	?	15µM*	i
CCn1cc2nc(SCC(=O)Nc3ccc(C)cc3C)n(Cc3ccc(C)cc3)c(=O)c2n1	5.2µM*	nt	nt	nt	3.7µM*	nt
Clc1ccc(/C=C/c2ccnc3ccccc23)cc1	8.9µM*	nt	i	nt	10µM*	i
CCOC(=O)c1cnc(SCc2nc(N)nc(Nc3ccccc3)n2)nc1N	16µM*	-18%	?	-18%	16µM*	?
Cc1cc(C(=O)COC(=O)c2ccc([N+](=O)[O-])o2)c(C)n1CC1CCCO1 (centres undefined)	?	0%	i	-11%	23µM*	i
COc1cc2c(cc1Cl)/C(=C\CCN(C)C)c1ccccc1S2	?	?	16µM*	?	18µM*	?
CCCCC(=O)NNC(=S)NC(=O)c1ccc(C)cc1	?	?	i	?	-104%	?
CCCN(Cc1cccs1)C(=O)Nc1ccc(F)c(Cl)c1	?	nt	i	nt	?	i
C=C1c2cc3c(cc2NC(=S)N1Cc1ccccc1)OCO3	?	-5%	i	-1%	16µM*	i
COC(=O)c1ccc(NC(=O)C(=O)N2CCN(C(=S)Nc3cccc(OC)c3)CC2)cc1	?	5%	18µM*	24%	-5%	i
CCOc1ccccc1NC(=O)CN1C=NS(=O)(=O)c2ccccc21	-13%	nt	?	nt	-13%	i
Cc1ccc2nc(SCC(=O)N3CCCCC3)nc(=O)n2c1	-3%	-6%	i	-6%	-20%	i
Cc1ccc(-n2c3nc(=O)[nH]c(=O)c-3cc3c(C)nn(-c4ccccc4)c32)cc1C	-7%	nt	i	nt	-13%	i
CC(C)NS(=O)(=O)c1ccc(OCC(=O)Nc2ccc(F)cc2)cc1	?	0%	?	0%	?	i
O=C(N/N=C/c1ccc([N+](=O)[O-])o1)C1CCCC1	?	-23%	i	?	?	?
COc1cc(NC(=O)c2cc(C3CC3)nc3c2c(C)nn3-c2ccc(C)cc2)cc(OC)c1	6.5µM*	nt	nt	nt	?	nt
O=S(=O)(NCc1ccc(Cl)cc1)c1ccc(-c2cnc(C3CC3)o2)cc1	?	nt	i	nt	?	i
C[C@H](OC(=O)c1[nH]cnc1C(=O)N1CCN(C(=O)OC(C)(C)C)CC1)c1ccccc1	26µM*	13%	i	6%	?	i
